# Sampled rows, rich in hits. Any-hit rate of the full collection: about 4.6%.
# D1 antag: antagonists of human D1 dopamine receptor; P21728; HEK293 TREx D1 cells, calcium flux, dopamine EC80; hits give low values; activity change, negative = inhibition, % at 10 µM; 3.2% of 360,000 active; AID 504652; in the data active means activity change below about -30%; further: on the % scale 0 is the no-effect control and ±100 the full control effect
#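 Calcium flux readout: force-coupled, inducible Hek293 Trex D1 line, cells induced overnight at 30 C with tetracycline, dye-loaded 30–90 min at RT. Antagonism scored against EC80 dopamine challenge given 180 s after compound.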
# TRHR enhancer: allosteric enhancers of human TRH receptor; P34981; TRHR cells, fluo-8 calcium fluorescence, EC20 TRH enhancement; enhancement, % at 2 µM; 0.66% of 360,000 active; AID 493056; in the data active means enhancement above about 30%; further: 0% is about no effect
# Target sequence (P34981 whole entry, looked up): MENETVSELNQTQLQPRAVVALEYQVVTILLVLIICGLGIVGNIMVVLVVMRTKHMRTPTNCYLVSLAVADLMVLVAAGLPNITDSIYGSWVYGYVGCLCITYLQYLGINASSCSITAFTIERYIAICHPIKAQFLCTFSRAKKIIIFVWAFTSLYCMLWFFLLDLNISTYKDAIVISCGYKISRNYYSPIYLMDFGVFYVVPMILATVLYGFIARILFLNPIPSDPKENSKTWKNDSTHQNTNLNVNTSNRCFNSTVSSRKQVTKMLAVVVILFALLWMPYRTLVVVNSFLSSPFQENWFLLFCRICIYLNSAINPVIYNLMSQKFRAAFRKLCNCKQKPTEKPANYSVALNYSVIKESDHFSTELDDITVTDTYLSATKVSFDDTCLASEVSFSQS
#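 TRHR-expressing cells loaded with fluo-8 calcium dye were read kinetically (ex 480/em 530) during compound addition, then stimulated with an EC20 of TRH (10 nM final). Enhancement of the Gq-mediated intracellular calcium response was scored.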
# D1 ag: activates the human D1 dopamine receptor; HEK293 T-REx D1 cells, calcium flux, agonist mode; activation, % at 2 µM; AID 504660; 1% of 360,000 active; further: 0% is about no effect
#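 Inducible HEK293 T-REx D1 cells, force-coupled to calcium signalling, were plated at 4000 cells/well with tetracycline and held overnight at 30 C. After no-wash calcium dye loading, compound-evoked calcium rise over 180 s flagged agonists.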
# TRHR ag: agonists of human TRH receptor. activation, % at 2 µM. 0.18% of 360,000 active. P34981. AID 493084. TRHR cells, calcium flux fluo-8, FDSS agonist mode; further: 0% is about no effect
#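 TRHR-expressing cells, plated overnight in medium with 10% serum, were loaded with fluo-8 calcium dye at room temperature. After a 10 s baseline, library compound was pin-added and calcium release was recorded kinetically (ex 480/em 530) as agonist response.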
# D1 potentiator: human D1 dopamine receptor positive modulation. P21728. 0.036% of 360,000 active. potentiation, % at 10 µM. HEK293 TREx D1 cells, calcium flux, dopamine EC20 potentiation; in the data active means potentiation above about 30%; further: 0% is about no effect
# Starred values were filed as active, the others as inactive; . = no result shown; ! = a repeat was not active. Unless noted, no stated cut-off is given here; in the data, active means activation above about 30%; inactive means the rest.
SMILES,D1 antag,TRHR enhancer,D1 ag,TRHR ag,D1 potentiator
Cc1ccc(NC(=O)Cn2cc(C(=O)C3CCCCC3)c3ccccc32)cc1,-21.8,1.3,9.1,2.6,-3.4
CC(=O)c1ccc(NC(=S)N2CCC(Cc3ccccc3)CC2)cc1,-35.3*,-9.3,9.8,0.3,-9.6
O=c1/c(=C/c2ccc(O)c([N+](=O)[O-])c2)sc2nc3ccccc3n12,-2.0,-0.5,6.9,0.4,-8.0
CCc1ccc(NS(=O)(=O)c2ccc(OC)c3ncccc23)cc1,-30.6*,2.1,12.0,-0.4,-0.5
Cc1ccc(CCNC(=O)CCCn2c(=O)c3ccccc3n(CC(=O)Nc3cc(Cl)ccc3C)c2=O)cc1,-8.2,7.5,-2.3,-1.6,-0.1
COc1cc(NC(=O)Cn2ncc3c([nH]c4ccc(C)cc43)c2=O)cc(OC)c1OC,-8.6,2.7,0.5,0.2,0.1
NC(=O)c1nsc(C(=O)N(c2ccc3c(c2)OCO3)C(C(=O)NCC2CCCO2)c2ccc(F)cc2)c1N (stereo not given),-77.0*,8.5,-0.9,0.3,-9.2
CCc1ccc(-c2nc3cc(NC(=O)c4ccc(F)cc4)ccc3o2)cc1,2.7,-1.2,2.8,0.9,-1.9
CCSc1oc(-c2cccs2)nc1S(=O)(=O)c1ccc(Br)cc1,-4.1,1.0,10.1,0.6,-0.5
Cc1ccc(C)c(N2CCN(C(=S)Nc3ccc4nc(N5CCOCC5)cc(C)c4c3)CC2)c1,4.0,1.7,11.0,-0.8,1.2
CCc1ncc(CN2CCC(C(=O)Nc3cccc(-c4cscn4)c3)CC2)cn1,-13.9,-1.8,5.7,-0.8,1.3
CCOC(=O)N1CCN(C(=O)c2nc3ccccc3s2)CC1,-33.8*,-0.8,3.5,0.1,4.3
COc1cc(C(=O)Nc2ccc3oc(-c4ccccc4)nc3c2)cc(OC)c1OC,3.0,-2.0,-1.0,0.5,0.9
CCOc1ccccc1NC(=O)c1cc2c(=O)[nH]c3ccccc3c2s1,-15.7,12.8,-1.2,-0.1,0.1
C=CCn1cc([N+](=O)[O-])nc1C,-31.0*,19.3,0.6,0.4,-3.4
CCOc1ccc(CN(C(=O)c2cc(=O)c3cc(Cl)ccc3o2)C2CCS(=O)(=O)C2)cc1 (stereo not given),8.3,-4.1,6.0,-1.0,-0.4
CCOc1ccc(C(=O)NCC(=O)OCC(=O)Nc2nnc(-c3ccccc3)o2)cc1,5.5,0.2,4.9,0.0,.
CC1=C(C(=O)N2CCCCC2)C2(CCC(C)CC2)OC1=O (stereo not given),1.4,6.0,1.8,0.0,1.9
Oc1c(C(c2ccccc2F)N2CCC3(CC2)OCCO3)sc2nc(-c3ccco3)nn12 (stereo not given),.,17.0,-2.7,0.0,-2.4
CCOC(=O)CN(Cc1ccccc1)C(C(=O)NC1CCCCC1)c1ccc(C)cc1 (stereo not given),7.6,5.1,7.9,-0.4,-0.7
COc1ccc(C)cc1Nc1c2c(nc3ccccc13)CCC2,-55.0*!,-4.8,6.4,1.1,-9.9
O=C(NCCc1c[nH]c2ccccc12)/C(=C\c1cccs1)NC(=O)c1ccccc1,-42.0*,-1.8,0.2,-0.2,-6.7
C#CCOc1c(Br)cc(C2C(C(=O)OC)=C(C)NC3=C2C(=O)c2ccccc23)cc1OCC (stereo not given),-8.8,-6.1,0.6,-1.0,-3.4
Cc1nc(NCc2ccccc2)c2cc[nH]c2n1,-33.9*,8.1,5.5,0.0,-1.9
Cc1nc2ccccc2cc1OCc1ccc(Cl)cc1,-12.2,2.8,11.5,0.1,5.6
SMILES,D1 antag,TRHR enhancer,D1 ag,TRHR ag,D1 potentiator
Cc1cc(C)n(CCN(C)c2nc3nonc3nc2N2CCCCC2)n1,-0.2,2.4,-0.4,0.1,-4.3
CCCOc1ccc(C(=O)NNC(=S)NC(=O)c2cccs2)cc1,-25.8,-2.3,104.3*,13.4,11.1
Cc1ccc(S(=O)(=O)Nc2cnc3ccccc3c2)cc1,-2.7,7.4,8.8,1.5,2.8
Nc1c(C(=O)NCc2ccccc2)nnn1Cc1ccccc1,4.4,34.4*,8.7,0.6,.
C=CCOc1cccc(C2/C(=C(\O)c3ccc(F)cc3)C(=O)C(=O)N2CCN(C)C)c1 (stereo not given),-52.7*,-2.9,-0.5,-0.3,-5.2
COc1cc(NC(=O)c2c(C)oc3ncnc(N4CCCCC4)c23)cc(OC)c1,-0.4,-3.3,0.7,-1.9,6.3
CCOc1ccc(NC(=O)CN2C(=O)COc3ccc(Cl)cc32)cc1,-59.4*,13.8,2.4,-0.3,-2.5
Cn1cc(C(=O)N2CCc3ccccc3C2)c(=O)c2cc(S(=O)(=O)N3CCOCC3)ccc21,-6.0,7.1,-1.5,0.5,-0.4
CN1CCN(C(=O)c2cc3ccccc3oc2=O)CC1,-5.8,-2.5,2.2,0.0,-4.5
Cc1ccc(S(=O)(=O)CCC(=O)OCC(=O)c2ccc(C)c(C)c2)cc1,-30.6*,3.5,10.6,0.2,-10.3
CC(NCC(O)c1ccc([N+](=O)[O-])cc1)C12CC3CC(CC(C3)C1)C2 (stereo not given),-4.4,-18.8,49.2*,-1.6,-6.8
Cc1cccc(C(=O)N2CCN(c3ccc([N+](=O)[O-])c(NCc4ccco4)c3)CC2)c1,-66.6*,11.7,3.2,0.2,-9.8
COc1cccc(CNC(=O)CN2CCC(c3nc4ccc(C)cc4[nH]3)CC2)c1,-37.7*,1.2,0.2,-0.9,-2.5
Cc1ccc(CSCCNC(=O)CN(c2cccc(C)c2C)S(=O)(=O)c2ccccc2)cc1,-5.6,-7.1,17.1,2.8,-0.8
CC(C)CCN(C(=O)Cc1ccccc1F)c1c(N)n(Cc2ccccc2)c(=O)[nH]c1=O,-54.6*,1.4,0.8,0.8,-2.8
Cn1c(/C(C#N)=C(\O)c2cccc(F)c2)nc2ccccc21,-6.6,-4.2,-0.2,-0.5,-6.0
Brc1cccc(-c2nnn3c2nc(NCc2ccc4c(c2)OCO4)c2ccccc23)c1,-1.9,-3.0,2.2,0.9,-1.2
CC(=O)Nc1ccc(S(=O)(=O)Oc2ccc(C(=S)N3CCCCC3)cc2)cc1,-32.6*,-14.0,25.9,0.3,-9.3
COc1cc(C(=O)NNC(=O)C2CSC3(C)CCC(=O)N23)cc(OC)c1OC (stereo not given),-40.0*,1.5,2.8,2.6,-3.0
N#Cc1nc(COc2ccc(F)cc2)oc1N1CCN(Cc2ccccc2)CC1,0.9,0.7,2.0,0.4,0.6
O=C(C1COc2ccccc2O1)N1CCN(S(=O)(=O)c2cc(F)ccc2F)CC1 (stereo not given),-15.9,-2.5,1.4,0.2,1.6
O=C(O)c1cc(N/N=C/c2ccncc2)ccc1Cl,-0.3,0.6,1.4,0.5,-1.9
Oc1ccccc1CNc1nc2ccccc2n1CCN1CCCCC1,4.2,5.7,2.9,-0.9,3.6
Cc1nc(-c2ccccc2)sc1C1(C)CC(c2c(Cl)cccc2Cl)=NO1 (stereo not given),-4.1,0.3,6.7,0.8,-5.0
Cc1ccc(CNC(=O)c2oc3ccc(S(=O)(=O)N4CCC(C)CC4)cc3c2C)cc1,-19.4,21.4,1.9,0.5,-1.3
Cc1nc(C)c(-c2ccc(SCC(=O)Nc3cccc(F)c3)nn2)s1,-32.0*,6.6,9.7,-0.9,1.6
